Experiment in all cases: NCI-60 one-dose screen, 48 h (100 = growth as untreated, 0 = no growth, -100 = all killed)
In one assay the test system is DU-145 prostate. The conditions noted are these: 10 µM.
The subject of another assay is K-562 leukemia. The settings on record: 10 µM.
The subject of a further assay is MALME-3M melanoma. The conditions noted are these: 10 µM.
Another assay has as its system MDA-MB-231 breast. The settings on record: 10 µM.
In another assay the test system is RXF 393 renal. The settings on record: 10 µM.
Another assay concerns SF-268 CNS. The settings on record: 10 µM.
In the next assay the test system is SF-295 CNS. The settings on record: 10 µM.
Another assay deals with SF-539 CNS. The settings on record: 10 µM.
The test system of a further assay is UACC-257 melanoma. The conditions noted are these: 10 µM.
The test system of the next assay is M14 melanoma. The settings on record: 10 µM unless noted.
Another assay has as its system HCT-15 colon. The settings on record: 10 µM.
In another assay the test system is HT29 colon. The conditions noted are these: 10 µM.
The subject of the next assay is SNB-75 CNS. The settings on record: 10 µM.
The subject of another assay is SNB-19 CNS. The conditions noted are these: 10 µM.
Another assay concerns U251 CNS. The settings on record: 10 µM.
The test system of another assay is PC-3 prostate. The settings on record: 10 µM.
The subject of the next assay is SK-MEL-5 melanoma. The conditions noted are these: 10 µM.
The next assay has as its system UACC-62 melanoma. The settings on record: 10 µM.
The test system of the next assay is LOX IMVI melanoma. The settings on record: 10 µM.
The next assay deals with SK-MEL-28 melanoma. The conditions noted are these: 10 µM.

Molecules are shown by their SMILES. Compounds without any hit were thinned out: in the full panel of roughly 83,000, 20% have a hit.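 The test compound was applied at a single concentration to cells in 96-well plates for 48 hours, and percent growth was recorded.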 A number with no mark means an inactive call. The source made the active and inactive calls. The calls were made as follows: active = growth percent below 10; inactive = the rest.

Consider 7 molecules from PubChem BioAssay (NCI).

On to `CN(C)c1ccc(/C=C/c2ccnc3ccccc23)cc1N`, for which the growth is 83.5% in the assay with DU-145 prostate; 31.1% in the assay with K-562 leukemia; 68% with MALME-3M melanoma; 46.1% in the assay with MDA-MB-231 breast; 80.9% with RXF 393 renal; 87.4% in the assay with SF-268 CNS. Further, the growth with SF-295 CNS is 74.8%; in the assay with SF-539 CNS, 76.9%; with UACC-257 melanoma, 58.7%; in the assay on M14 melanoma it was 73.9%; in the assay on HCT-15 colon, 59.5%; with HT29 colon it was 58.5%. The growth in the assay with SNB-75 CNS was 85.8%; with SNB-19 CNS, 80.2%; in the assay on U251 CNS, 66.7%; in the assay with PC-3 prostate, 60.4%; in the assay with SK-MEL-5 melanoma, 13.6%; with UACC-62 melanoma it was 63.3%. Besides, the growth in the assay on LOX IMVI melanoma was 71.4%; in the assay on SK-MEL-28 melanoma it was 83.8%.
In the case of `O=C1c2cccc3cc([N+](=O)[O-])cc(c23)C(=O)N1CCN1CCCC1`, the growth in the assay with DU-145 prostate was -30.9% (active); in the assay with K-562 leukemia, -10.2% (active); with MALME-3M melanoma, -26.4% (active); in the assay with MDA-MB-231 breast it was 20.6%; in the assay on RXF 393 renal, -43% (active); in the assay with SF-268 CNS it was 0.438% (active). Moreover, the growth in the assay on SF-295 CNS is 11%; with SF-539 CNS, -20.7% (active); in the assay with UACC-257 melanoma, 3.14% (active); with M14 melanoma, 0.262% (active); in the assay on HCT-15 colon, -7.27% (active); in the assay with HT29 colon it was 2.59% (active). Besides, the growth with SNB-75 CNS was -15.1% (active); in the assay with SNB-19 CNS it was -0.129% (active); with U251 CNS it was -12.3% (active); with PC-3 prostate, 14.4%; in the assay on SK-MEL-5 melanoma, -88.6% (active); in the assay on UACC-62 melanoma, -66.1% (active). Moreover, the growth in the assay with LOX IMVI melanoma was -65.9% (active); with SK-MEL-28 melanoma it was -36.5% (active).
As to `COc1ccc2c(c1)[nH]c1c(/C=C/c3ccccc3)nccc12`, the growth is 103% in the assay with DU-145 prostate; 36.1% in the assay on K-562 leukemia; 69.2% in the assay with MALME-3M melanoma; 73.7% in the assay with MDA-MB-231 breast; 69.5% with RXF 393 renal; 85.5% in the assay with SF-268 CNS. In addition, the growth in the assay on SF-295 CNS is 59.2%; in the assay with SF-539 CNS, 52.1%; in the assay with UACC-257 melanoma, 71.8%; in the assay with M14 melanoma, 71.4%; in the assay with HCT-15 colon it was 43.9%; in the assay on HT29 colon, 21.6%. Further, the growth was 35.7% in the assay with SNB-75 CNS; 76.5% with SNB-19 CNS; 70.4% with U251 CNS; 42.5% with PC-3 prostate; 72.8% in the assay with SK-MEL-5 melanoma; 78.9% with UACC-62 melanoma. Further, in the assay with LOX IMVI melanoma, the growth was 63.4%.
With `O=C(O)c1ccccc1.[Ag]`, the growth with DU-145 prostate is 105%; in the assay on K-562 leukemia, 90.3%; in the assay on MALME-3M melanoma, 119%; with MDA-MB-231 breast it was 89%; with RXF 393 renal, 106%; with SF-268 CNS it was 97.1%. Also, the growth with SF-295 CNS was 99.7%; in the assay on SF-539 CNS, 106%; with UACC-257 melanoma, 93.6%; with M14 melanoma, 96.4%; in the assay on HCT-15 colon, 110%; in the assay on HT29 colon, 97.9%. For the same molecule, the growth was 110% in the assay with SNB-75 CNS; 105% in the assay on SNB-19 CNS; 97% with U251 CNS; 86.8% in the assay with PC-3 prostate; 28.5% in the assay with SK-MEL-5 melanoma; 105% in the assay on UACC-62 melanoma. Besides, the growth in the assay with LOX IMVI melanoma was 17%; in the assay on SK-MEL-28 melanoma, 106%.
Take `CC[C@@]1(OC(=O)CN(C)C)C(=O)OCc2c1cc1n(c2=O)Cc2cc3c(N)cccc3nc2-1`: the growth with DU-145 prostate is 4.87% (active); in the assay with K-562 leukemia it was 9.06% (active); in the assay on MALME-3M melanoma it was -23.9% (active); with MDA-MB-231 breast, 27.7%; in the assay with RXF 393 renal, -23.4% (active); in the assay on SF-268 CNS, 8.15% (active). In addition, the growth in the assay on SF-295 CNS was -7.04% (active); in the assay with SF-539 CNS, -30.9% (active); in the assay with UACC-257 melanoma it was -35.4% (active); with M14 melanoma, -40.1% (active); in the assay with HCT-15 colon it was 6.43% (active); in the assay with HT29 colon, 4.94% (active). The growth was -10.5% (active) with SNB-75 CNS; 11.2% with SNB-19 CNS; 3.98% (active) in the assay with U251 CNS; 18% in the assay on PC-3 prostate; -77.8% (active) with UACC-62 melanoma; -39.3% (active) in the assay with LOX IMVI melanoma. In addition, the growth with SK-MEL-28 melanoma was 16.5%.
For the molecule `CCC(C)(c1ccc(O)c(C)c1)c1ccc(O)c(C)c1`, the growth is 110% in the assay with DU-145 prostate; 106% with K-562 leukemia; 219% in the assay on MALME-3M melanoma; 85% in the assay on MDA-MB-231 breast; 87.4% in the assay on RXF 393 renal; 89.7% in the assay on SF-268 CNS. In addition, the growth was 87.8% in the assay with SF-295 CNS; 93.7% in the assay on SF-539 CNS; 107% in the assay on UACC-257 melanoma; 91.6% in the assay on M14 melanoma; 99.1% in the assay with HCT-15 colon; 104% with HT29 colon. In addition, the growth is 64.8% with SNB-75 CNS; 105% in the assay with SNB-19 CNS; 94.4% with U251 CNS; 86.1% with PC-3 prostate; 95.2% with SK-MEL-5 melanoma; 68.9% with UACC-62 melanoma. Also, the results for the growth in the assay on LOX IMVI melanoma and with SK-MEL-28 melanoma were 104% and 133%, respectively.
`O=S(=O)(c1cc(Cl)ccc1O)c1cc(Cl)ccc1O`: the growth is 100% with DU-145 prostate; 62.1% in the assay with K-562 leukemia; 95.7% with MALME-3M melanoma; 95.4% in the assay with MDA-MB-231 breast; 102% in the assay on RXF 393 renal; 88.2% with SF-268 CNS. In addition, the growth in the assay on SF-295 CNS is 85.2%; in the assay with SF-539 CNS, 86.6%; in the assay on UACC-257 melanoma it was 35.1%; in the assay on M14 melanoma, 75.8%; with HCT-15 colon it was 94.2%; in the assay on HT29 colon, 105%. In addition, the growth in the assay on SNB-75 CNS is 77.1%; in the assay with SNB-19 CNS it was 91.8%; in the assay with U251 CNS it was 76.7%; in the assay with PC-3 prostate, 80.6%; in the assay with SK-MEL-5 melanoma, 53.5%; with UACC-62 melanoma, 31.1%. In addition, the growth in the assay with LOX IMVI melanoma is 93.5%; with SK-MEL-28 melanoma, 87.5%.
